Our source for the growth inhibition values is PubChem BioAssay (NCI).

Values joined by “and” are separate entries in the source; they are usually repeats but may differ in a detail not shown here. Equal values may be shown once. About 79,000 compounds went through this panel and 15% of them were active in at least one assay; those are over-represented in the sample as a whole. The source holds several records for some structures; these can differ, active in one and inactive in another. Active and inactive are the calls of the source. No stated cut-off is given here; in the data, active means growth inhibition above about 70%; inactive means the rest.

A short description of one experiment: NCI Yeast Anticancer Drug Screen. Data for the mlh1 rad18 strain (AID 175). As to conditions: S. cerevisiae mlh1 rad18 strain growth inhibition; at 50.0 µM (retest, dose inferred, filed as 5.0); stronger effect = higher value. Put shortly: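 A repair-deficient yeast strain is exposed to test compound, and growth is scored relative to vehicle-treated controls.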
Consider `OCC1OC(n2cnc3c(=S)nc[nH]c32)C(O)C1O` (centres undefined), for which the growth inhibition is -14% (inactive).

For the molecule `CCOC(=O)C(C(=O)c1ccccc1)C(=O)c1ccccc1`, the growth inhibition is 97% (active).

Consider `COC1/C=C\C=C(/C)C(=O)Nc2cc3nc4ccc(Br)cc4oc-3c(c2=O)CC(C)CC(OC)C(O)C(C)/C=C(\C)C1OC(N)=O` (centres undefined), for which the growth inhibition is 98% (active).

Take `Nc1ccc([N+](=O)[O-])c(S(=O)(=O)O)c1`: the growth inhibition was -104% (inactive).

As for `CCOc1ccc2ccccc2c1C(Cc1ccc(Cl)cc1)NCCO` (centres undefined), the growth inhibition is 22% (inactive).

For `O=C1C(=Cc2ccc(O)cc2)N=C(c2ccccc2)N1n1c(-c2ccccc2)nc2ccccc2c1=O`, the growth inhibition was 64% (inactive).

Regarding `Cc1nc2ccccc2cc1CCl`, the growth inhibition is 90% (active).

For `Cc1cc(NS(=O)(=O)c2ccc(N=Nc3cc(N=Nc4ccc(S(=O)(=O)Nc5cc(C)nc(C)n5)cc4)c4c(NC(=O)C(Cl)Cl)cccc4c3OC(=O)C(Cl)Cl)cc2)nc(C)n1` (tested in a mixture with another compound), the growth inhibition was 70% (active).

In the case of `CCCCCCN(CCCCCC)C(=O)C1=C(C)NC(C)=C(C(=O)N(CCCCCC)CCCCCC)C1`, the growth inhibition was -13% (inactive).

For the molecule `O=[N+]([O-])Cc1cnc2nncn2n1`, the growth inhibition was 97% (active).

Consider `COc1ccc(N/N=C(\CCN(C)C)c2ccccc2)cc1`, for which the growth inhibition was 78% (active).

As to `O=C(O)/C(=C(/c1ccccc1)c1ccc(Cl)cc1)c1ccccc1`, the growth inhibition is 98% (active).

As for `c1ccc([P+](CCCCCCCC[P+](c2ccccc2)(c2ccccc2)c2ccccc2)(c2ccccc2)c2ccccc2)cc1`, the growth inhibition is 97% (active).

On to `OCCNc1nc(NCCO)c2nc(-c3ccccc3)c(-c3ccccc3)nc2n1`, for which the growth inhibition is 89% (active) and 52% (inactive).

For the molecule `OC(c1ccccc1)(c1ccccc1)c1ccccc1` (tested in a mixture with another compound), the growth inhibition is 93% (active).

In the case of `CC(=O)Nc1c(Cl)c(Cl)c2c(c1Cl)Cc1cc(Cl)ccc1-2`, the growth inhibition is 99% (active).

As for `Cc1cc(C)nc(NS(=O)(=O)c2ccc(Nc3c4ccccc4nc4c(C(=O)NCCCN(CCO)CCO)cccc34)cc2)n1`, the growth inhibition is 1% (inactive).

In the case of `CCn1c2ccccc2c2ccc(N=Cc3ccc(N(C)C)cc3)cc21`, the growth inhibition was 37% (inactive).

Take `O=C(C(=Cc1ccccc1)C(=O)c1ccccc1)c1ccccc1`: the growth inhibition is 94% (active).

With `c1ccc(C2=NC(c3ccccc3)=NS(S3=NC(c4ccccc4)=NC(c4ccccc4)=N3)=N2)cc1` (centres undefined), the growth inhibition is 97% (active).

Consider `Nc1nc(-c2ccccn2)cc2ccccc12`, for which the growth inhibition was 85% (active).

In the case of `CCN(CC)CCCn1c2cc(=O)c(=O)cc-2[nH]c2cc(C)ccc21`, the growth inhibition is 52% (inactive).

In the case of `COc1cc(O)ccc1C(=S)SC`, the growth inhibition is 87% (active).

With `O=[N+]([O-])C1=C(c2ccccc2)SC=C(c2ccccc2)S1`, the growth inhibition was -10% (inactive) and -3% (inactive).

For `N#CC1(C2SCCS2=O)C2=C(C(=O)c3ccccc3C2=O)N2CCCC21` (centres undefined), the growth inhibition was 67% (inactive).

With `O=C1C=CC(=O)C(C2OC(=O)C(Br)=C2Br)=C1` (centres undefined), the growth inhibition was 46% (inactive).

As for `CN1CCN(CCCN2c3ccccc3Sc3ccc(C(F)(F)F)cc32)CC1`, the growth inhibition was 99% (active) and 96% (active).

`Cc1ccc(S(=O)(=O)C23C(N=NC2(C)C)C3(C)C)cc1` (centres undefined): the growth inhibition is -16% (inactive).

With `COC(=O)C(=O)C(C(=O)C(c1ccccc1)c1ccccc1)c1nc2n(c1O)/C(=N/C(=O)Nc1ccc(Cl)cc1)N=N2` (centres undefined), the growth inhibition was 41% (inactive).

With `O=C(O)c1ccc2c(c1)Cc1cc([N+](=O)[O-])ccc1-2`, the growth inhibition was 82% (active).

On to `O=c1[nH]c2cc([N+](=O)[O-])ccc2nc1/C=C(\O)c1ccc([N+](=O)[O-])cc1`, for which the growth inhibition was 77% (active).

Regarding `c1ccc(C(c2ccccc2)n2ccnc2)cc1`, the growth inhibition was 1% (inactive).

Turning to `c1ccc2c(c1)CNc1ccccc1-2`, the growth inhibition is 45% (inactive).

`COC(=O)c1nnn(-c2ccc(S(N)(=O)=O)cc2)c1N`: the growth inhibition was -23% (inactive).

For `COC(=O)c1ccc(O)c(OC)c1`, the growth inhibition is -3% (inactive).

Regarding `O=c1[nH]c(SCc2c(Cl)c(Cl)c(Cl)c(Cl)c2Cl)nc(=S)[nH]1`, the growth inhibition is 86% (active).

As to `Cc1nc2c(ccc3[nH]c4ccccc4c32)s1`, the growth inhibition was 99% (active).

Staying with this experiment, now noted: S. cerevisiae mlh1 rad18 strain growth inhibition; at 50.0 µM; stronger effect = higher value.
Turning to `OCC1OC(n2cnc3c(=S)nc[nH]c32)C(O)C1O` (centres undefined), the growth inhibition was 3.2% (inactive) and -1.15% (inactive).

On to `CCOC(=O)C(C(=O)c1ccccc1)C(=O)c1ccccc1`, for which the growth inhibition was -22% (inactive) and 90.8% (active).

For `COC1/C=C\C=C(/C)C(=O)Nc2cc3nc4ccc(Br)cc4oc-3c(c2=O)CC(C)CC(OC)C(O)C(C)/C=C(\C)C1OC(N)=O` (centres undefined), the growth inhibition is 88.1% (active).

Take `Nc1ccc([N+](=O)[O-])c(S(=O)(=O)O)c1`: the growth inhibition is 64.6% (inactive) and 6.45% (inactive).

With `CCOc1ccc2ccccc2c1C(Cc1ccc(Cl)cc1)NCCO` (centres undefined), the growth inhibition was 98.5% (active).

In the case of `O=C1C(=Cc2ccc(O)cc2)N=C(c2ccccc2)N1n1c(-c2ccccc2)nc2ccccc2c1=O`, the growth inhibition was 91.8% (active).

Consider `Cc1nc2ccccc2cc1CCl`, for which the growth inhibition is 69.8% (inactive).

For `Cc1cc(NS(=O)(=O)c2ccc(N=Nc3cc(N=Nc4ccc(S(=O)(=O)Nc5cc(C)nc(C)n5)cc4)c4c(NC(=O)C(Cl)Cl)cccc4c3OC(=O)C(Cl)Cl)cc2)nc(C)n1` (tested in a mixture with another compound), the growth inhibition was -56.5% (inactive) and 81.5% (active).

As for `CCCCCCN(CCCCCC)C(=O)C1=C(C)NC(C)=C(C(=O)N(CCCCCC)CCCCCC)C1`, the growth inhibition was 59% (inactive).

Consider `O=[N+]([O-])Cc1cnc2nncn2n1`, for which the growth inhibition was 87.5% (active).

For the molecule `COc1ccc(N/N=C(\CCN(C)C)c2ccccc2)cc1`, the growth inhibition is 94.8% (active).

For the molecule `O=C(O)/C(=C(/c1ccccc1)c1ccc(Cl)cc1)c1ccccc1`, the growth inhibition is 97.4% (active) and 89.5% (active).

Turning to `c1ccc([P+](CCCCCCCC[P+](c2ccccc2)(c2ccccc2)c2ccccc2)(c2ccccc2)c2ccccc2)cc1`, the growth inhibition was 89.8% (active).

As to `OCCNc1nc(NCCO)c2nc(-c3ccccc3)c(-c3ccccc3)nc2n1`, the growth inhibition is 16.5% (inactive) and 61.2% (inactive).

`OC(c1ccccc1)(c1ccccc1)c1ccccc1` (tested in a mixture with another compound): the growth inhibition was 9.15% (inactive) and 94% (active).

Turning to `CC(=O)Nc1c(Cl)c(Cl)c2c(c1Cl)Cc1cc(Cl)ccc1-2`, the growth inhibition was 98.5% (active).

Turning to `Cc1cc(C)nc(NS(=O)(=O)c2ccc(Nc3c4ccccc4nc4c(C(=O)NCCCN(CCO)CCO)cccc34)cc2)n1`, the growth inhibition was 60.2% (inactive).

With `CCn1c2ccccc2c2ccc(N=Cc3ccc(N(C)C)cc3)cc21`, the growth inhibition is 47.5% (inactive).

For `O=C(C(=Cc1ccccc1)C(=O)c1ccccc1)c1ccccc1`, the growth inhibition is 87.8% (active) and 20.8% (inactive).

As for `c1ccc(C2=NC(c3ccccc3)=NS(S3=NC(c4ccccc4)=NC(c4ccccc4)=N3)=N2)cc1` (centres undefined), the growth inhibition is 92.3% (active).

Take `Nc1nc(-c2ccccn2)cc2ccccc12`: the growth inhibition is 11.1% (inactive).

For `CCN(CC)CCCn1c2cc(=O)c(=O)cc-2[nH]c2cc(C)ccc21`, the growth inhibition was 40% (inactive).

In the case of `COc1cc(O)ccc1C(=S)SC`, the growth inhibition is 30.9% (inactive).

With `O=[N+]([O-])C1=C(c2ccccc2)SC=C(c2ccccc2)S1`, the growth inhibition is 57.5% (inactive) and 85.9% (active).

Regarding `N#CC1(C2SCCS2=O)C2=C(C(=O)c3ccccc3C2=O)N2CCCC21` (centres undefined), the growth inhibition is 89.9% (active).

On to `O=C1C=CC(=O)C(C2OC(=O)C(Br)=C2Br)=C1` (centres undefined), for which the growth inhibition is 12.4% (inactive).

As for `CN1CCN(CCCN2c3ccccc3Sc3ccc(C(F)(F)F)cc32)CC1`, the growth inhibition was 99.6% (active).

On to `Cc1ccc(S(=O)(=O)C23C(N=NC2(C)C)C3(C)C)cc1` (centres undefined), for which the growth inhibition is 8.4% (inactive).

With `COC(=O)C(=O)C(C(=O)C(c1ccccc1)c1ccccc1)c1nc2n(c1O)/C(=N/C(=O)Nc1ccc(Cl)cc1)N=N2` (centres undefined), the growth inhibition is 78.5% (active).

`O=C(O)c1ccc2c(c1)Cc1cc([N+](=O)[O-])ccc1-2`: the growth inhibition was 73% (active).

For `O=c1[nH]c2cc([N+](=O)[O-])ccc2nc1/C=C(\O)c1ccc([N+](=O)[O-])cc1`, the growth inhibition is 68.4% (inactive) and -1.4% (inactive).

For `c1ccc(C(c2ccccc2)n2ccnc2)cc1`, the growth inhibition is 80.7% (active).

Regarding `c1ccc2c(c1)CNc1ccccc1-2`, the growth inhibition was 92.1% (active).

Consider `COC(=O)c1nnn(-c2ccc(S(N)(=O)=O)cc2)c1N`, for which the growth inhibition was 64.9% (inactive).

For `COC(=O)c1ccc(O)c(OC)c1`, the growth inhibition was 9.5% (inactive).

For the molecule `O=c1[nH]c(SCc2c(Cl)c(Cl)c(Cl)c(Cl)c2Cl)nc(=S)[nH]1`, the growth inhibition is 70.8% (active).

As for `Cc1nc2c(ccc3[nH]c4ccccc4c32)s1`, the growth inhibition is 89.9% (active).
